# Experimental data published in ChEMBL document CHEMBL4513216, “Probing the Open Global Health Chemical Diversity Library for Multistage-Active Starting Points for Next-Generation Antimalarials” (ACS Infect Dis, 2020).
# The whole screen tested about 65,000 compounds, of which about 2,100 (3.2%) showed an effect of 50% or more. The median lay at about -52%. For the sample, strong results were picked, then their nearest neighbours and some compounds at random.
# System: Plasmodium falciparum
# Assay: Screen against P. falciparum Asexual Blood Stage (ABS), at 5uM
# Type: functional, Dd2
# Details: tested at 5 uM
row,Compound,INHIBITION [%]
1,CC[C@H]1CN2CC[C@H]1C[C@@H]2CNC(=O)c1ccco1,-29.4
2,CC(C)NC(=O)[C@H]1C[C@H]2NCCO[C@@H]2C1,-33.9
3,Clc1ccc(C2(CNC3=NCCN3)CC2)cc1,83.2
4,O=C(N1CCCC1)C1(Cc2ccc(-c3cccs3)cc2)CCNC1 (stereo not drawn),84.5
5,Cc1cccc(CN2CCC3(CCN(c4ncccn4)CC3)C2=O)c1,76
6,CC(C)NC(=O)N1CCOC2(CCCNC2)C1 (stereo not drawn),-67.8
7,O=S1(=O)C[C@@H]2[C@H](C1)N(Cc1ncc[nH]1)CCN2Cc1cccnc1,-89.75
8,c1ccc(NC[C@@H]2CCC[C@@H]3CN(Cc4cccnc4)C[C@@H]32)nc1,75
9,CCOC(=O)[C@@H]1[C@@H](c2ccccc2)CN2CCN(C(=O)C3CC3)C[C@H]12,-91.7
10,COCCO[C@@H]1C[C@H]2CN(C(=O)c3ccc(C)nc3)CCN2C1,-15.2
11,Brc1ccc(CN2CCC(NCc3ncc[nH]3)CC2)cc1,83.5
12,CC(C)c1noc(CN(Cc2cccnc2)C2CN3CCC2CC3)n1 (stereo not drawn),-90.3
13,Cc1noc(C)c1CN1C[C@@H]2CN(C(=O)c3cnccn3)C[C@@H]2C1,-43.4
14,Cc1cccc(CN2CCN3C[C@H](Oc4cncnc4)C[C@H]3C2)n1,-87
15,CCC(=O)N1CCC2(CC1)C(=O)N(Cc1cccnc1)CCN2C,0.961
16,CC1=C(CCN2C[C@H](O)[C@@H](N3CCOCC3)C2)C(C)(C)CCC1,78.3
17,Cc1cccc(CN2CC[C@H]3[C@H]2CCN3C(=O)c2cnn(C)c2)n1,-5.92
18,CC(Cc1ccccn1)N(C)Cc1ccc2c(c1)CCO2 (stereo not drawn),8.31
19,c1ccc(CN2CCC3(CC2)CC(Nc2nccs2)CO3)nc1 (stereo not drawn),75
20,c1ccc(N2CCCC3(CCN(Cc4cccs4)C3)C2)nc1 (stereo not drawn),73.4
21,CC(C)NC(=O)[C@@H]1C[C@H]2NCC[C@H]2O1,-104
22,COc1ccc2[nH]c(C[C@@H]3C[C@@H](C(C)C)[C@H](CN(C)C)C=C3C)nc2c1,78.9
23,CCC12CN3CC(CC)(CN(C1)C3c1[nH]c(=O)[nH]c(=O)c1C)C2=O (stereo not drawn),-87.1
24,O=C(c1ccc(F)c(F)c1)N1C[C@H]2CNC[C@H]2C1,-51.2
25,Cc1ccc(-c2nc(CNC(C)CCO)[nH]c2-c2ccccn2)cc1 (stereo not drawn),86

row,Compound,INHIBITION [%]
1,c1cncc(O[C@H]2CC[C@H]3[C@H]2OCCN3C2CCCC2)c1,-36.8
2,Cc1n[nH]cc1CNC1(c2ccc(F)cc2)CCCC1,83.4
3,Cc1c(CN2CCCC(C(=O)c3ccccc3)C2)cc(C#N)n1C (stereo not drawn),44.6
4,CC(C)c1cc(N2CCC3(CC2)CN(C)CCN3C)ncn1,-11.3
5,COc1cc(N2CC[C@@H]3[C@@H](CC2)OCCN3CC2CC2)ncn1,-53.8
6,CCN(CC)C(=O)C1CCC2(CCNCC2)O1 (stereo not drawn),-55.8
7,CN(C)CCNC(=O)[C@H]1C[C@H]2CN(c3ncccn3)C[C@H]2N1C,-64.2
8,Cc1nc(NCCC23CCCN2CCC3)cc(C2CCCNC2)n1 (stereo not drawn),-29.1
9,c1cc(-c2n[nH]cc2-c2ccnc(N3CCCCCC3)n2)ccn1,78
10,Clc1cccc(N[C@H]2CCCN[C@H]2Cc2ccccc2)c1,92.8
11,N#Cc1cccc(C(=O)NS(=O)(=O)c2ccc(C#N)c(Cl)c2)c1,-49.2
12,COC(=O)N1C[C@@H]2CC[C@H]1CN(Cc1ccncc1)C2,-81.6
13,FC1(F)CCN(Cc2cccnc2)CC12CCN(c1ccccc1)C2 (stereo not drawn),85.3
14,Cc1nc(N(C)C)nc2c1COCC21CCN(CC2CC2)C1 (stereo not drawn),50.3
15,Cn1cc(CN2C[C@H]3CCC[C@@]3(COc3cccnc3)C2)cn1,17.2
16,COc1cc(C2c3c(n[nH]c3C)N=C3COC(=O)C32)cc(Br)c1O (stereo not drawn),91
17,Cc1ccc(NC(=O)N2CCC(CO)(Nc3ccccc3)CC2)cc1,-31.275
18,O=C1CO[C@@H]2CN(Cc3ccncc3)C[C@H]2N1Cc1ccncc1,-52.2
19,CC1=N[C@@]2(CC[C@@H]3CNC[C@@H]32)C(=O)N1CC(C)C,-138
20,Cc1cccnc1CC(C)N(C)Cc1cccs1 (stereo not drawn),81.7
21,c1cnc(NC[C@@H]2CCC[C@@H]3CN(Cc4csnn4)C[C@@H]32)nc1,47.7
22,CN(C)C(=O)CN1CCOCC2(C1)CN(c1ncccn1)CCO2 (stereo not drawn),-97
23,Fc1ccc(-c2nccnc2C2CCCNC2)cc1 (stereo not drawn),76.6
24,Cc1nc(CC(=O)N(C)C2CCCN(CCc3ccccc3)C2)cs1 (stereo not drawn),-42.4
25,CCn1ccnc1CN1CCCN(C(=O)Cc2ccc(F)cc2)CC1,-4.98

row,Compound,INHIBITION [%]
1,CCOc1c(Br)cc(C2c3c(n[nH]c3C)N=C3COC(=O)C32)cc1OC (stereo not drawn),81.1
2,CN(Cc1ccccc1)c1ncccc1CNC1CN2CCC1CC2 (stereo not drawn),62.6
3,O=S1(=O)N(c2ccccc2)C[C@@H](O)[C@]12CCNC2,-3.43
4,Cc1nc(C2(NCc3ccc(C#N)cc3F)CCCCC2)no1,-32.3
5,CO[C@H]1CN(CC2CC2)[C@@H]2CCCO[C@H]12,7.3
6,CN1C(Cn2cccn2)C[C@@H]2CN(Cc3ccccn3)CC[C@@H]21 (stereo partly drawn),41.6
7,COc1ncccc1CN1C[C@H]2CCN(C(C)C)C[C@H]2C1,9.06
8,C[C@@H]1C[C@@H]2CCN(Cc3ccncc3)C[C@H]2O1,-17.4
9,CCN(CCc1ccccc1)Cn1nc(C)c2c(C)onc2c1=O,-13.3
10,O=C(N[C@@H]1CN[C@@H]2CCCO[C@@H]21)c1cscn1,14
11,Cc1ncsc1CN1CC[C@H]2C[C@H](c3ccncn3)O[C@@H]2C1,-37.3
12,CCn1ccnc1CN(C)C1CCCN(CCCc2ccccc2)C1 (stereo not drawn),86.8
13,c1cncc(OC[C@@]23CCC[C@@H]2CN(CC2CCOCC2)C3)c1,39
14,Cc1cc(Cc2cccc(C(F)(F)F)c2)cc(C2CCCNC2)n1 (stereo not drawn),93.9
15,O=C(Cc1ccccn1)N1C[C@H]2CN(Cc3ccccn3)C[C@H]2C1,-68.5
16,Cc1ccnc(CC(C)N(C)Cc2ccc3c(c2)OCCO3)c1 (stereo not drawn),-56.5
17,CS(=O)(=O)NC[C@H]1OC[C@@H]2CN(Cc3cccnc3)CC[C@@H]21,-58.6
18,c1ccc(CN2CCO[C@H]3[C@H](OCCN4CCCC4)CC[C@@H]32)nc1,30
19,c1cc(NC2CC3(CCN(Cc4cscn4)C3)C2)ncn1 (stereo not drawn),-13.3
20,c1ccc(CN2CCCC3(CCN(CC4CCCO4)CC3)C2)nc1 (stereo not drawn),15.1
21,O=C1CSC(c2cccnc2)c2c(n(C3CCOCC3)[nH]c2=O)N1 (stereo not drawn),-140
22,Cc1nc(-c2ccc(F)c(F)c2)cc(C2CCNCC2)n1,84.1
23,Cc1cc(CC(C)NC2CCSCC2)[nH]n1 (stereo not drawn),-36.2
24,CC(C)N1CCC(N(C)c2ccnc(N(C)C)n2)CC1,39.1
25,Cc1noc(C)c1CN1CC[C@H]2C[C@H](c3nccs3)O[C@@H]2C1,-8.14

row,Compound,INHIBITION [%]
1,O=C(NC1CCC1)[C@@H]1C[C@@H]2CCN(Cc3ccncc3)C[C@H]2O1,-70.1
2,Cc1ccc(CN(CCCn2ccnc2)Cc2c(F)cccc2F)s1,81.5
3,c1ccc(CO[C@@H]2CO[C@@]3(CCN(Cc4ccccn4)C3)C2)nc1,-34.3
4,CC(C)NC(=O)[C@H]1CN(Cc2ccccc2)C[C@@H]1C(=O)c1ccccc1,-90.6
5,Fc1ccc(Cc2cnc(C3CCCN3)cn2)cc1 (stereo not drawn),45.6
6,COc1cc2nc(NCc3scnc3C)nc(N)c2cc1OC,89.8
7,Cc1cc(CN2C[C@H]3CCC[C@@]3(COCC3CCOCC3)C2)no1,-91.9
8,CCC1CCCCN1Cc1ncc(C(C)(C)C)o1 (stereo not drawn),71.2
9,c1coc(CN2CC[C@@H]3O[C@@H](COCc4ccncc4)CC[C@@H]32)c1,-70.4
10,c1cc(COC[C@]23COC[C@H]2CN(Cc2ccncc2)C3)ccn1,-118
11,CCC1=N[C@@]2(CC[C@@H]3CN(CC)C[C@@H]32)C(=O)N1C,-47.6
12,CC[C@@H]1N(C)CCC[C@]12CCC(=O)N2Cc1ccncc1,3.77
13,OCCN1CCC(F)(F)C2(CCN(c3cccnc3)C2)C1 (stereo not drawn),-46.2
14,N[C@@H]1CCC[C@@H](Oc2ccc(F)cc2Oc2ccccc2)[C@@H]1O,77.4
15,Cn1ccnc1NC[C@@H]1CCC[C@@H]2CN(Cc3cccnc3)C[C@@H]21,-26.3
16,Cc1cccc(CN2CCCC(O)(CNCc3ncccc3C)C2=O)c1 (stereo not drawn),82.1
17,c1ccc(CO[C@H]2CC[C@H]3[C@H]2OCCN3Cc2nccs2)nc1,-8.49
18,O=C(c1nc(=O)[nH]c2ccccc12)N1CCCC2(CCNC2)C1 (stereo not drawn),-74.6
19,COCCN1CCO[C@H]2CN(C(=O)c3ccncc3F)C[C@H]21,-230
20,Cc1cc(N2CCCN3CCC[C@H]3C2)n2nc(C)c(C)c2n1,9.89
21,NC(=O)CN1CCCCC1c1ccc(-n2ccnc2)nc1 (stereo not drawn),-59.6
22,CN(C)Cc1cncc2c1CCN(Cc1ccoc1)C2,-67.1
23,Cn1c(=O)n(C)c2cc(C3SCC(=O)Nc4ccsc43)ccc21 (stereo not drawn),-86.5
